Records with an inconclusive call do not appear. Active and inactive are the calls of the source. The calls were made as follows: active = hit-call score of the fitted dose curve at least 0.9, where 1 is the maximum; inconclusive = response in the unintended direction; inactive = score below 0.9.

Chain of Broad substrate specificity ATP-binding cassette transporter ABCG2 (Homo sapiens) (Q9UNQ0 whole entry, looked up): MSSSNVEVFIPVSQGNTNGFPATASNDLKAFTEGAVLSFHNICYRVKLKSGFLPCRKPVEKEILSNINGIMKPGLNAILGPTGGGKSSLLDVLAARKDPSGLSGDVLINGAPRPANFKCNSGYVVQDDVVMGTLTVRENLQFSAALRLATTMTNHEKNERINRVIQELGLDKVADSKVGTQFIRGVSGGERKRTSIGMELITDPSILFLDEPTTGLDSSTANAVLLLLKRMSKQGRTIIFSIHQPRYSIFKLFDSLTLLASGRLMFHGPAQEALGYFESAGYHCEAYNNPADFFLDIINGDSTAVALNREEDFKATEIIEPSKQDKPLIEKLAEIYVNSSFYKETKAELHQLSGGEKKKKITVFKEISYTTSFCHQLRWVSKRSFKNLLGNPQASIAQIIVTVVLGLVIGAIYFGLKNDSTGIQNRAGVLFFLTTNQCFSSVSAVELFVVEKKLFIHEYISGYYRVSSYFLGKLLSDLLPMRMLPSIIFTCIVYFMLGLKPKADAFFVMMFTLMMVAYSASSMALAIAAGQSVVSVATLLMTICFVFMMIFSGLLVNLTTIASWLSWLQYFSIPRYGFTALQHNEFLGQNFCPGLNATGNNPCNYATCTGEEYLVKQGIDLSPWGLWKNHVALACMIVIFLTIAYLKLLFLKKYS

Read-out in this test: Broad substrate specificity ATP-binding cassette transporter ABCG2 (Homo sapiens) (UniProt Q9UNQ0)
Put plainly: CLD_ABCG2_48hr: CellzDirect (CLD) Gene Expression Assay for ABC Transporter (ABCG2) at 48 hours (AID 2283704).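 As to AC50: potency for induction of ABCG2 mRNA above the DMSO baseline.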 The procedure: CLD_48hr is a cell-based, multiplexed-readout assay that uses hepatocyte, a human liver primary cell, with measurements taken at 48 hours after chemical dosing in a 96-well plate.CLD_ABCG2_48hr is one of 16 assay component(s) measured or calculated from the CLD_48hr assay. It is designed to make measurements of mRNA induction, a form of inducible reporter, as detected with chemiluminescence signals by Quantitative Nuclease Protection Assay (qNPA) technology.Data from the assay component CLD_ABCG2_48hr was analyzed at the endpoint, CLD_ABCG2_48hr, in the positive analysis fitting direction relative to DMSO as the negative control and baseline of activity. Using a type of inducible reporter, gain-of-signal activity can be used to understand changes in the reporter gene as they relate to the gene ABCG2. Furthermore, this assay endpoint can be referred to as a primary readout. To generalize the intended target to other relatable targets, this assay endpoint is annotated to the transporter intended target family, where subfamily is ABC transporter.
Human hepatocyte cultures were treated daily for two consecutive days with fresh dosing solutions containing appropriate concentrations of the 320 ToxCast chemicals (chemical identities were blinded to CellzDirect and other ToxCast collaborators), vehicle control (0.2% DMSO), and positive control inducers as summarized in Table 1. Due to the large number of treatment groups and chemicals examined, the ToxCast chemicals were divided into two groups (spanning two independent cultures of hepatocytes from separate donor preparations (Hu778: ToxCast plates 1 and 2; Hu776: ToxCast plates 3 and 4). Each preparation of human hepatocyte cultures was treated with respective vehicle control, medium only control, set of six positive controls/reference chemicals for the five hepatic receptor pathways, and a subset of eight of the ToxCast chemicals (indoxacarb, pyrithiobac-sodium, norflurazon, cyhalofop-butyl, methomyl, thiram, acetochlor, and propiconazole). These replicate data, coupled with internal replicates designed within the blinded ToxCast chemical library, provided additional data to evaluate interindividual differences between hepatocyte preparations and their potential impact on chemical profiles.Cell morphology and integrity were evaluated using phase-contrast microscopy as an indicator of hepatocyte cell health (Tyson & Green, 1987). Cultures for each treatment group (i.e., media, vehicle [0.2% DMSO], positive control inducers [multiple concentrations], and the ToxCast chemicals [multiple concentrations]) were observed and cell morphology was assessed relative to vehicle control cultures at each harvest time point (0, 6, 24, or 48 h). […] Images were evaluated at the conclusion of the study to assess changes in cell integrity and account for the effects of chemical exposure on uncharacteristic changes in concentration-dependent gene expression profiles. The results from these determinations of apparent cytotoxicity were annotated (yes/no) alongside the corresponding qNPA data for reference.At the conclusion of each treatment period, hepatocyte cultures (96-well) were washed with 1 volume of HBSS, lysed by addition of 25 ul ArrayPlate lysis buffer (HTG, Tucson, AZ), and 70 ul/well of Denaturation Oil, denatured by incubation at 95C for 10 min, and frozen at approximately -70C until analysis by nuclease protection assay (qNPA) (Roberts et al., 2007). For qNPA analysis, cell lysates were thawed at 50C for approximately 30 min, qNPA probes were added, and samples were incubated at 95C for 10 min to begin the detection process by denaturing the target RNA, dissociating the duplexes and secondary structure hybridization. At the conclusion of the hybridization period, S1 nuclease reagent was added to each sample to digest all nonprotected nucleotides at 50C for 60-90 min. […]
In the case of `O=C(O)COc1nc(Cl)c(Cl)cc1Cl`, the call was inactive.

In general, AC50 refers to the midpoint of the concentration-response curve, whichever way the signal moves. In the case of `OC(c1ccc(Cl)cc1)(c1cncnc1)c1ccccc1Cl` (stereo not given), the AC50 is 33.4 µM (active).

In the case of `CC(C)C1(C)N=C(c2nc3ccccc3cc2C(=O)O)NC1=O` (stereo not given), the call was inactive.

With `CCCCC(CC)COC(=O)c1ccccc1C(=O)OCC(CC)CCCC` (stereo not given), the compound was called inactive.

Regarding `Oc1ccccc1-c1ccccc1`, the outcome was inactive.

As to `CC(C)(C)c1ccc(CSc2cnn(C(C)(C)C)c(=O)c2Cl)cc1`, the call was inactive.

In the case of `CN(C)C(=S)SSC(=S)N(C)C`, the outcome was inactive.

As to `COP(=S)(OC)Oc1nc(Cl)c(Cl)cc1Cl`, the outcome was inactive.

`Cc1c(F)c(F)c(COC(=O)C2C(/C=C(\Cl)C(F)(F)F)C2(C)C)c(F)c1F` (stereo not given): the compound was called inactive.

Consider `C=CCC1=C(C)C(OC(=O)C2C(C=C(C)C)C2(C)C)CC1=O` (stereo not given), for which the result was inactive.

`CNC(=S)S`: the compound was called inactive.

As to `CCCC1COC(Cn2cncn2)(c2ccc(Cl)cc2Cl)O1` (stereo not given), the compound was called inactive.

Consider `O=C(Nc1ccccc1)Nc1ccnc(Cl)c1`, for which the compound was classed as inactive.

In the case of `N#Cc1nn(-c2c(Cl)cc(C(F)(F)F)cc2Cl)c(N)c1S(=O)C(F)(F)F` (stereo not given), the AC50 was 31.6 µM (active).

Regarding `CS/C(C)=N/OC(=O)N(C)SN(C)C(=O)O/N=C(\C)SC`, the result was inactive.

On to `O=C(O)c1nc(Cl)ccc1Cl`, for which the compound was classed as inactive.

Take `Fc1ccc(Oc2ccnc3cc(Cl)cc(Cl)c23)cc1`: the outcome was inactive.

Regarding `N#Cc1cc(Br)c(O)c(Br)c1`, the compound was called inactive.

With `CO/C=C(/C(=O)OC)c1ccccc1Oc1cc(Oc2ccccc2C#N)ncn1`, the result was inactive.

`Cc1cc(Cl)ccc1OCC(=O)O`: the call was inactive.

For `COC(=O)C=C(C)OP(=O)(OC)OC`, the result was inactive.

On to `CCOC(=O)CC(SP(=S)(OC)OC)C(=O)OCC` (stereo not given), for which the call was inactive.

Consider `C=CC1(C)OC(=O)N(c2cc(Cl)cc(Cl)c2)C1=O` (stereo not given), for which the call was inactive.

Turning to `CCc1nn(C)c(C(=O)NCc2ccc(C(C)(C)C)cc2)c1Cl`, the AC50 is 26.2 µM (active).

With `CCCCOC(=O)c1ccccc1C(=O)OCCCC`, the result was inactive.

As for `COC(=O)N(OC)c1ccccc1COc1ccn(-c2ccc(Cl)cc2)n1`, the AC50 is 20 µM (active).

`COP(N)(=O)SC` (stereo not given): the result was inactive.

For the compound `C=CCC1=C(C)[C@@H](OC(=O)[C@@H]2[C@@H](C=C(C)C)C2(C)C)CC1=O`, the compound was classed as inactive.

In the case of `CCCCNC(=O)OCC#CI`, the outcome was inactive.

Turning to `COc1nc(C)nc(NC(=O)NS(=O)(=O)c2ccccc2CCC(F)(F)F)n1`, the call was inactive.

As to `C#CCOS(=O)OC1CCCCC1Oc1ccc(C(C)(C)C)cc1` (stereo not given), the compound was called inactive.

On to `COc1nc(C)nc(NC(=O)NS(=O)(=O)c2ccccc2Cl)n1`, for which the outcome was inactive.

In the case of `N#CC(CCc1ccc(Cl)cc1)(Cn1cncn1)c1ccccc1` (stereo not given), the outcome was inactive.

As for `CC(C)Oc1cc(-n2nc(C(C)(C)C)oc2=O)c(Cl)cc1Cl`, the call was inactive.

In the case of `CCOc1cc(Oc2ccc(C(F)(F)F)cc2Cl)ccc1[N+](=O)[O-]`, the result was inactive.

Turning to `COC(=O)C(C)Oc1ccc(Oc2ccc(Cl)cc2Cl)cc1` (stereo not given), the compound was classed as inactive.

`CCNc1nc(Cl)nc(NCC)n1`: the compound was called inactive.

Regarding `CCCN(CCC)c1c([N+](=O)[O-])cc(S(N)(=O)=O)cc1[N+](=O)[O-]`, the result was inactive.

Turning to `COC(=O)c1ccccc1C(=O)OC`, the call was inactive.

Take `CC1COC(Cn2cncn2)(c2ccc(Oc3ccc(Cl)cc3)cc2Cl)O1` (stereo not given): the call was inactive.

For the origin of these results see PubChem BioAssay (EPA / NIEHS).
